# According to the supplement of paper PMC6555819:
# How the values were obtained:
# Assay in all cases: PBM binding z-score (relative to random genomic background probes); higher = stronger binding; sequences stand for … in GC…GCGATTGACAGCGTAGAATGAAGG
# [1] = test system: FXR:RXRa (NR concentration 270 nM, RXRa partner concentration 90 nM)
# Method in brief: (§1)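 Ligand-free nuclear receptor dimers were bound for 1 h to custom Agilent 4×180K protein-binding microarrays. Detection used antibodies against each partner (one per run). Binding z-scores rest on regression-normalized fluorescence, with random background probes as the reference.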
# [2] = test system: LXRa:RXRa (NR concentration 270 nM, RXRa partner concentration 90 nM)
# Method in brief: as §1
# [3] = test system: LXRa homodimer (NR concentration 270 nM)
# Method in brief: as §1
# [4] = test system: LXRb:RXRa (NR concentration 270 nM, RXRa partner concentration 90 nM)
# Method in brief: as §1
# [5] = test system: LXRb homodimer (NR concentration 270 nM)
# Method in brief: as §1
# [6] = test system: PPARa:RXRa (NR concentration 270 nM, RXRa partner concentration 90 nM)
# Method in brief: as §1
# [7] = test system: PPARg:RXRa (NR concentration 180 nM, RXRa partner concentration 90 nM)
# Method in brief: as §1
# [8] = test system: PPARg:RXRa 270nM:90nM, anti-RXR (NR concentration 270 nM, RXRa partner concentration 90 nM)
# Method in brief: as §1
# [9] = test system: PPARg:RXRa 30nM:10nM, anti-RXR (NR concentration 30 nM, RXRa partner concentration 10 nM)
# Method in brief: as §1
# [10] = test system: PPARg:RXRa 90nM:30nM, anti-RXR (NR concentration 90 nM, RXRa partner concentration 30 nM)
# Method in brief: as §1
# [11] = test system: PPARg:RXRa DBDmut IVT, anti-RXR (DBD mutation: RXRa K156A/R161A, NR concentration 270 nM, RXRa partner concentration 90 nM)
# Method in brief: as §1
# [12] = test system: PPARg:RXRa IVT, anti-PPARg (NR concentration 270 nM, RXRa partner concentration 90 nM)
# Method in brief: as §1
# [13] = test system: PPARg DBDmut:RXRa IVT, anti-PPARg (DBD mutation: PPARg1 K132A/R137A, NR concentration 270 nM, RXRa partner concentration 90 nM)
# Method in brief: as §1
# [14] = test system: PPARg DBDmut IVT, anti-PPARg (DBD mutation: PPARg1 K132A/R137A, NR concentration 270 nM)
# Method in brief: as §1
# [15] = test system: PPARg homodimer (NR concentration 180 nM)
# Method in brief: as §1
# [16] = test system: PXR:RXRa (NR concentration 270 nM, RXRa partner concentration 90 nM)
# Method in brief: as §1
# [17] = test system: PXR homodimer (NR concentration 270 nM)
# Method in brief: as §1
# [18] = test system: RARa:RXR (NR concentration 270 nM, RXRa partner concentration 90 nM)
# Method in brief: as §1
# [19] = test system: RARa homodimer (NR concentration 270 nM)
# Method in brief: as §1
# [20] = test system: RARb:RXRa (NR concentration 270 nM, RXRa partner concentration 90 nM)
# Method in brief: as §1
Sequence,PBM binding z-score [1],PBM binding z-score [2],PBM binding z-score [3],PBM binding z-score [4],PBM binding z-score [5],PBM binding z-score [6],PBM binding z-score [7],PBM binding z-score [8],PBM binding z-score [9],PBM binding z-score [10],PBM binding z-score [11],PBM binding z-score [12],PBM binding z-score [13],PBM binding z-score [14],PBM binding z-score [15],PBM binding z-score [16],PBM binding z-score [17],PBM binding z-score [18],PBM binding z-score [19],PBM binding z-score [20]
AGCACGAGGGCACGCTGAGTTGATAGCAGAGTAG,0.941,0.602,-0.669,0.23,-1.28,1.61,1.22,0.752,-0.187,0.162,2.09,2.17,0.0423,-0.669,0.0355,1.32,0.313,0.919,-0.335,2.59
TCTATTAGTTGAAGGGCAACCGTCGAGTCCGTTT,0.742,0.933,0.368,0.792,0.191,0.493,-0.355,2.08,3.65,2.84,2.35,0.992,0.699,1.21,0.883,0.735,0.911,0.24,1.09,1.63
CTACCAAGGTGAAAAAGGTCGTTGATTACTATTC,1.22,1.45,0.405,1.86,-0.412,2.61,0.694,1.3,0.297,0.721,1.42,1.39,0.0289,-0.0502,0.878,2.31,1.09,2.56,0.555,2.02
CTGCCTAGGTCAGGGCCAGTATAGGAGGAACGTT,1.28,1.01,-0.475,0.634,-1.25,1.88,0.668,0.916,-0.35,0.272,1,1.46,-0.75,-0.806,0.559,0.208,-0.739,0.901,-0.655,3.38
CCTCGGAGGACAACAGGAGGTCAGGGCTGCCAGA,1.17,1.84,1.45,1.14,-0.784,2.09,0.517,0.522,-0.226,0.18,-0.161,0.479,-0.962,-1.94,1.52,2.11,0.134,2.83,0.694,3.01
TAGCCTAGGTCATGCGGTCCAGTATAGTGTCGGC,4.09,2.83,0.301,1.8,-0.379,3.51,2.34,2.32,0.235,1.3,1.68,3.01,-0.501,0.0737,0.743,1.77,0.0796,2.22,-0.726,3.79
AGTCAAAGTTCACTAGGTAGCGTAAGATTCAGCT,5.23,5.4,3.04,2.9,0.743,4.13,6.27,6.17,2.76,5.22,1.37,3.4,0.246,0.621,2.62,4.12,2.83,3.01,1.33,4.68
TCTAGTTGGTCAAAGGTCAGACACTCGAAATGCG,4.59,4.69,2.66,4.41,1.43,5.67,11.3,9.55,11.6,11.6,3.43,5.86,1.03,0.417,4.36,4.74,1.67,6.17,3.82,4.53
AGAACGAGGGCAATGAGTTGATAGCCCGGGTGGC,0.0897,0.0637,-0.355,-0.437,-0.943,1.34,1.01,0.868,-0.3,0.416,3.22,2.62,0.0916,-0.0623,0.48,1.43,5.33,0.0801,-0.603,2.13
TCATATAGGTAATACAGGTGAAAGTAGGCATCTA,0.885,1.45,0.55,1.22,0.295,2.15,2.26,2.62,3.8,3.24,3.97,3.61,1.94,1.73,1.39,0.952,0.772,1.07,1.69,0.613
CCGACTGGGGCAAGGGTACCATAACGCACAGCCA,-0.555,-0.391,-0.264,-0.192,-1.39,1.5,4.24,4.92,2.6,4.6,2.26,3.6,0.123,-0.113,0.601,-0.478,-0.439,-0.197,-0.395,0.933
TAGCCTAGGTCAAATCGGGCCAGTATACGCTATA,5.06,4.49,0.78,3.26,0.87,4.1,2.33,2.88,0.735,2.01,1.98,3,0.169,0.237,1.68,2.95,-0.306,2.74,-0.373,3.68
CGTCCAAGGTCAATGCTAGGTCAGTAAAAGCATT,6.68,5.2,2.38,4.32,0.868,5.23,4.37,4.46,1.9,3.08,3.36,4.08,0.0708,-0.363,5.6,4.82,1.32,6.12,1.53,5.32
GCTAGCAGGCCATTTGGGTCAATCAATGACGGGC,0.192,0.264,-0.476,0.271,-0.737,1.4,0.636,0.364,-1.07,-0.156,1.77,1.92,-1.29,-0.902,-0.569,0.511,0.261,0.95,-0.573,1.3
CCTACTGGGCCACGGTCATTGATCAGTCAAAGCA,-0.282,-0.19,0.043,-0.408,-0.712,1.3,2.11,2.06,-0.0299,1.1,4.71,5.29,-0.475,-0.479,0.397,-0.436,-0.0793,-0.106,-0.863,1.56
ATCGAAAGGTAGAAGGTGAGTATACCCACCCGAA,0.00191,0.0493,-0.115,-0.132,0.0948,1.26,1.3,1.72,0.876,1.03,-0.39,0.667,1.35,-0.025,0.231,0.0568,0.241,0.388,0.608,0.615
ACTCGGAGTACAAAGGTCAGAGCTACGCCAGTGA,4.23,4.12,1.57,3.56,0.437,5.17,8.46,7.54,7.42,8.33,0.771,3.83,-0.013,0.136,3.32,4.1,0.393,4.96,2.36,4.39
TAGCCTAGGTCATTCAGGGGCCAGTATTGAAAGC,4.17,3.5,0.907,3.03,0.763,3.43,1.63,2.22,0.291,1.32,1.67,2.66,-0.277,-0.0243,2.68,2.72,-0.361,3.99,-0.562,3.8
TTTGCTAGGTCAGTTGGTCAGCTAACGAGCTGCC,1.15,1.41,0.52,0.404,0.521,1.54,1.1,1.77,-0.172,1.34,3.23,3.87,-0.438,-0.0692,0.648,0.0416,-0.599,0.42,-0.935,3.31
CCTCGGATGACAGAAGGTCAGAGCTGTCCGCTTT,1.3,1.79,0.493,1.37,0.0484,2.01,0.0217,0.56,-0.64,0.0995,0.0182,-0.0257,-1.19,-1.32,1.51,1.5,0.235,1.85,0.773,2.59
CCTATTAGTTGACCATAAGGGTAACCGAAGCTCG,0.709,0.386,0.682,0.604,0.958,0.678,0.317,0.671,0.348,0.358,0.609,0.727,0.109,1.15,1.86,0.536,1.04,0.834,2.48,1.06
ACTCGGAGGACAAAGGTCAGCGCTACGCCAGTGA,4.44,4.2,1.62,3.51,0.168,5.24,8.05,7.77,7.19,8.33,0.977,3.82,0.281,-0.509,4.7,3.99,0.485,5.21,1.94,4.73
ATCTCTAGGTAACAATTTCAGTGAAAGAGAGGAC,0.775,0.589,0.266,0.374,1.34,0.437,0.734,0.62,0.676,0.649,3.38,2.8,1.3,1.6,0.669,0.204,0.98,0.221,1.81,0.518
CTACCAAGATGAACAAGGTCGTTGATTACTATTC,0.828,0.783,0.9,1.49,0.267,1.09,0.228,0.135,-0.0206,0.314,0.459,0.305,0.173,0.136,0.792,1.53,1.73,1.45,1.7,0.656
TCATATAGGTAAATGTTAGGTGAAAGTCCGATCT,1.64,1.44,0.543,1.22,0.304,1.64,1.04,2.53,4.07,3.22,4.12,2.63,1.47,1.82,1.66,0.918,0.8,1.63,1.9,0.728
CGTCCAAGGTCTTAGGAGGTCAGTGAAGACAGAT,1.69,3.12,0.984,2.03,-0.404,2.28,0.427,1.06,0.0477,0.43,0.587,1.31,-0.3,-0.454,1.17,3.07,0.796,2.15,-0.152,2.46
TCTATTAGTGGAAGGGCAACCGACGAGTCCGTTT,0.67,0.688,0.218,0.807,0.57,0.716,0.0931,1.91,3.26,2.56,2.03,0.68,0.155,-0.147,0.597,0.698,0.821,0.778,0.46,1.59
ATATGTAGGTTGAGGGTCATTCAGGTTGGTTCGC,3.26,3.21,1.56,3.31,1.32,4.86,7.99,7.58,6.69,7.97,4,4.86,1.94,0.913,3.16,4.49,2.53,3.89,1.57,2.57
